# From PubChem BioAssay
# Values joined by “and” are separate entries in the source; they are usually repeats but may differ in a detail not shown here. Equal entries are not always repeated. Active and inactive are the calls of the source.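 How the source made its calls, unless noted: active means mean z-score across replicates of 1.96 or higher in either the MELAS or the Rieske mutant cell line; inactive means the rest.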
# Assays:
# [1] = stimulators of nuclear beta-catenin in C2C12, primary screen, imaging, WNT3A-conditioned medium, mouse C2C12, NPC library (AID 1117326; in the data active means nuclear beta-catenin stimulation mostly above about 4.2%, no sharp cut-off; inactive means mostly below about 10%); details: stronger effect = higher value
# [2] = stimulators of insulin release from INS-1E, primary screen, cell-based, 5 mM glucose, NPC library (AID 1117329;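 active means compound raises insulin release from rat beta cells at 5 mM glucose, no numeric limit stated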); details: rat INS-1E insulin secretion, at 10 µM, stronger effect = higher value
# [3] = growth inhibition of GSK3B-pretreated HCT116 cells – cell-based, CellTiter-Glo, 0.2 to 20 µM (AID 1117336;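 active means compounds lowering colon cancer cell viability after pretreatment blocking the GSK3B kinase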); details: HCT116 viability after GSK3B inhibitor, at 20 µM, stronger effect = higher value
# [4] = inhibition of endothelial tube formation, primary screen, imaging, VEGF stimulated, CD31 staining, tube area, NPC library (AID 1117340;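 active means compound that reduces growth-factor-driven endothelial tube area in a mixed cell culture, no cutoff stated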); details: VEGF-stimulated ADSC/ECFC co-culture, at 10 µM, stronger effect = higher value
# [5] = glucagon-like peptide 1 release enhancers, primary assay, NCI-H716 cell line, NPC library (AID 1117341;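 active means compound raises GLP1 secretion from the human gut endocrine cells, with no numeric limit stated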); details: NCI-H716 cells, at 10 µM, stronger effect = higher value
# [6] = HCT116 colon cancer cell growth inhibition, primary screen, CellTiter-Glo luminescence, NPC library (AID 1117342;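 active means compounds that lower survival of HCT116 colon cancer cells in the luminescence readout, no numeric limit stated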); details: at 20 µM (top of the series)
# [7] = CellTiter-Glo luminescent readout of SW480 viability loss, NPC library primary (AID 1117343;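 active means compounds that lower viability of the colon cancer cells in the luminescence readout, with no numeric limit stated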); details: CellTiter-Glo luminescence; at 20 µM (top of the series) unless noted
# [8] = decreased DLD-1 cellular survival, CellTiter-Glo luminescent readout, NPC compound collection, primary HTS (AID 1117346;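 active means compounds that lower survival of DLD-1 colon cancer cells in the luminescence readout, no cutoff given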); details: DLD-1 viability, CellTiter-Glo luminescence; at 20 µM (top of the series)
# [9] = differential killing of epithelial or mesenchymal cells, primary screen, imaging, PC-3E GFP, TEM4-18 mCherry, co-culture (AID 1345086;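 active means compounds killing one labelled cell type while sparing the other, by normalised counts and ratio limits, not self-fluorescent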;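 on all read-outs here: cells exposed to compound for 72 h before imaging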;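 on red/green cell ratio (normalised): normalised mesenchymal count divided by normalised epithelial count so high means epithelial killing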); details: imaging cell counts, at 1 µM; for red/green cell ratio (normalised): actives lie on both sides, counts scaled to control wells, 1 = unselective
# [10] = sensitizers of A549 cells to miR-34 induction, primary screen, imaging, A549 dox-inducible miR-34, nuclei and caspase counts (AID 1347080;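 active means compounds whose cell count with miR-34 switched on is under 0.7 times the count with it off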); details: A549 miR-34 inducible, Hoechst nuclei count, 48 h
# [11] = survival rescue of mitochondrial mutant cells in low glucose, primary screen, MELAS cybrids, Rieske KO mouse fibroblasts, CellTiter-Glo (AID 1508586);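 further: z relative to plate mean and SD of compound and empty wells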
# [12] = LFS_MB_P medulloblastoma growth inhibition, cell-based, chromothripsis tumors, cisplatin or BGB combos (AID 1671449; in the data active means inhibition above about 80%;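 further: cells exposed for 96 hours; 0% = vehicle DMSO and 100% = killing by high DMSO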); details: LFS_MB_P medulloblastoma cells
# [13] = HDN33 neuroblastoma growth inhibition, cell-based, chromothripsis tumors, cisplatin or BGB combos (AID 1671450; in the data active means inhibition above about 80%;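 further: cells exposed to compound for four days; 0% = vehicle DMSO and 100% = cell killing by high DMSO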); details: HDN33 neuroblastoma cells, stronger effect = higher value
# [14] = ICB984 medulloblastoma cell growth inhibition, synergistic combos for chromothripsis tumors, cisplatin or BGB combos (AID 1671451; call rule not given here;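 further: cells exposed for 96 hours before readout; 0% = vehicle DMSO and 100% = killing by high DMSO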); details: ICB984 medulloblastoma cells, drug combinations, stronger effect = higher value
# [15] = HTB85 osteosarcoma cell growth inhibition, synergistic combos for chromothripsis tumors, BGB or cisplatin IC20 combos (AID 1671453; in the data active means inhibition above about 80%;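 further: cells exposed for 96 hours before readout; 0% = vehicle DMSO and 100% = high DMSO killing control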); details: HTB85 osteosarcoma cells, drug combinations, stronger effect = higher value
# [16] = MDA-MB-436 breast carcinoma cell growth inhibition, synergistic combos for chromothripsis tumors, BGB or cisplatin combos (AID 1671458; call rule not given here;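 further: cells exposed for 96 hours; 0% = vehicle DMSO and 100% = killing by high DMSO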); details: MDA-MB-436 breast carcinoma growth inhibition, drug combinations, stronger effect = higher value
# [17] = target: NAD(+) hydrolase SARM1 (Homo sapiens) (UniProt Q6SZW1); assay: SARM1 TIR NADase inhibitors, cell lysate, NAD-Glo luminescence (AID 1508614;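 active means compound whose remaining NAD level is above about 45 nM, limit read from the data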); details: SAM-TIR HEK293T lysate NADase, at 1 µM, stronger effect = higher value
# [18] = hESC survival regulators, cell-based (AID 493140; call rule not given here;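 further: cells exposed to compounds for four days before counting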); details: human embryonic stem cell survival screen; stronger effect = higher value
# [19] = liver-stage malaria parasite growth inhibition, primary screen, cell-based, HepG2, luciferase luminescence, HepG2 viability (AID 624349; in the data active means parasite load remaining mostly below about 12%, no sharp cut-off; inactive means mostly above about 10%;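 further: 100% = mean of DMSO negative control wells on the same plate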); details: P. berghei liver stage in HepG2, luciferase luminescence, concentration not given here; parasite load remaining: stronger effect = lower value; viability: measured here: HepG2 viability without parasites
# [20] = measured here: epithelial PC-3E GFP cell survival
# [21] = measured here: mesenchymal TEM4-18 mCherry cell survival
# [22] = stronger effect = lower value, cell number ratio, induced over uninduced
# [23] = measured here: relative caspase fold change +Dox/-Dox
# [24] = measured here: total cells with miR-34 induction, stronger effect = lower value
# [25] = measured here: total cells without miR-34 induction
# [26] = MELAS cybrid survival, CellTiter-Glo 48 h, stronger effect = higher value
# [27] = Rieske KO mouse fibroblast survival, CellTiter-Glo 72 h
# Chain of NAD(+) hydrolase SARM1 (Homo sapiens) (Q6SZW1 whole entry, looked up): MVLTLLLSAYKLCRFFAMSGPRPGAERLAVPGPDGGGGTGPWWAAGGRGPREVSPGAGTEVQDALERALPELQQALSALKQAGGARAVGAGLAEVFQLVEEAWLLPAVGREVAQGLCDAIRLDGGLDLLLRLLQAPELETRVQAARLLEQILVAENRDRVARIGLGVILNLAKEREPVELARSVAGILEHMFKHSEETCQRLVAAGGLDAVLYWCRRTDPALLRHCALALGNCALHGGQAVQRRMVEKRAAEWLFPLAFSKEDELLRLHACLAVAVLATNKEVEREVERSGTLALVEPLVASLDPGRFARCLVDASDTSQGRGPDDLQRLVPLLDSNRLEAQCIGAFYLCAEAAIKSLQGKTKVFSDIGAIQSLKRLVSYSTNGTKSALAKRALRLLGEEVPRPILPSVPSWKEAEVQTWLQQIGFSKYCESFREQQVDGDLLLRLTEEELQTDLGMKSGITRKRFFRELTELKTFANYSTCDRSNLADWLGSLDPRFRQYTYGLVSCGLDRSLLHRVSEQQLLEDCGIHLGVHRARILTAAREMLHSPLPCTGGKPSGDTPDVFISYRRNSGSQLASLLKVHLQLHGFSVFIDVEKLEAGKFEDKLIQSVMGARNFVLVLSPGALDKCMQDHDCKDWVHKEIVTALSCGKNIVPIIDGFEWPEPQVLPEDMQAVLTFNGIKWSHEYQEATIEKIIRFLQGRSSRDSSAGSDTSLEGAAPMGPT
structure (smiles),measurement,setting,value
CNC1CCCN(c2c(F)cc3c(=O)c(C(=O)O)cn(C4CC4)c3c2OC)C1 (stereo unspecified),nuclear beta-catenin stimulation,[1]; at 10 µM,-0.1% (inactive)
same,nuclear beta-catenin stimulation,"[1]; stimulation, at 2 µM",0%
same,insulin secretion stimulation,[2],5.75% (inactive)
same,viability decrease,[3],42.9% (inactive)
same,tube area decrease,[4],-9% (inactive)
same,GLP1 secretion stimulation,[5],1.4% (inactive)
same,inhibition of viability,[6],10.1% (inactive)
same,viability decrease (inhibition),[7],6% (inactive)
same,viability decrease (inhibition),[8],-25.9% (inactive)
same,red/green cell ratio (normalised),[9],1.13 (inactive)
same,normalised cell number,[9]; [20],1.05
same,normalised cell number,[9]; [21],1.18
same,fold change,[10]; [22],0.938 (inactive)
same,fold change,[10]; [23],0.74
same,cell count,[10]; [24],8330
same,cell count,[10]; [25],8880
same,z-score,[11]; [26],-0.145 (inactive)
same,z-score,[11]; [27],0.59
same,inhibition,"[12]; at 0.5 µM, stronger effect = higher value",6.49% (inactive)
same,inhibition,"[12]; measured here: combination with BGB IC20, at 0.005 µM",-28.5%
same,inhibition,"[12]; measured here: combination with BGB IC40, at 0.005 µM",-37.4%
same,inhibition,"[12]; measured here: combination with BGB IC40, at 0.05 µM",-26.1%
same,inhibition,"[12]; measured here: combination with cisplatin, at 0.5 µM, stronger effect = higher value",1.25%
same,inhibition,"[12]; measured here: combination with cisplatin, at 5 µM, stronger effect = higher value",-35.3%
same,inhibition,"[13]; BGB combo, at 5 µM",-29.7%
same,inhibition,[13]; at 0.5 µM,-41% (inactive)
same,inhibition,"[13]; cisplatin combo, at 5 µM",-60.5%
same,inhibition,"[13]; measured here: with BGB IC20 combination, at 0.5 µM",-39.7%
same,inhibition,"[13]; measured here: with cisplatin IC20 combination, at 0.5 µM",-37.4%
same,inhibition,"[13]; single agent, at 5 µM",-52%
same,inhibition,"[14]; BGB IC20 combo, at 0.005 µM",-26.8%
same,inhibition,"[14]; BGB IC40 combo, at 0.005 µM",-20.1%
same,inhibition,"[14]; BGB IC40 combo, at 0.05 µM",-26.3%
same,inhibition,[14]; at 0.5 µM,-21.9% (inactive)
same,inhibition,"[14]; cisplatin combo, at 0.05 µM",-26.3%
same,inhibition,"[14]; cisplatin combo, at 0.5 µM",-35.1%
same,inhibition,"[14]; cisplatin combo, at 5 µM",-31.2%
same,inhibition,"[14]; measured here: 5 uM single agent, at 5 µM",-13.6%
same,inhibition,[15]; at 0.5 µM,-23.2% (inactive)
same,inhibition,"[15]; measured here: with BGB IC20, at 0.5 µM",-35.9%
same,inhibition,"[15]; measured here: with BGB IC20, at 5 µM",-27.5%
same,inhibition,"[15]; measured here: with cisplatin IC20, at 0.5 µM",-20.5%
same,inhibition,"[15]; measured here: with cisplatin IC20, at 5 µM",-18.5%
same,inhibition,"[15]; single agent, at 5 µM",-28.7%
same,inhibition,[16]; at 0.5 µM,-22.5% (inactive)
same,inhibition,"[16]; measured here: BGB combination, at 0.5 µM",-19.9%
same,inhibition,"[16]; measured here: BGB combination, at 5 µM",-19.5%
same,inhibition,"[16]; measured here: cisplatin combination, at 0.5 µM",-36.1%
same,inhibition,"[16]; measured here: cisplatin combination, at 5 µM",-11.6%
O=C1Cc2cc(CCN3CCN(c4nsc5ccccc45)CC3)c(Cl)cc2N1,nuclear beta-catenin stimulation,[1]; at 10 µM,0.7% (inactive)
same,nuclear beta-catenin stimulation,"[1]; stimulation, at 2 µM",0.6%
same,insulin secretion stimulation,[2],0.65% (inactive)
same,viability decrease,[3],117% (active)
same,tube area decrease,[4],22.4% (inactive)
same,GLP1 secretion stimulation,[5],2.9% (inactive)
same,inhibition of viability,[6],124% (active)
same,viability decrease (inhibition),[7],91.1% (active)
same,viability decrease (inhibition),[8],101% (active)
same,red/green cell ratio (normalised),[9],0.94 (inactive)
same,normalised cell number,[9]; [20],1.17
same,normalised cell number,[9]; [21],1.1
same,fold change,[10]; [22],0.799 (inactive) and 0.929 (inactive) and 0.946 (inactive)
same,fold change,[10]; [23],1.72 and 0.693 and 2.86
same,cell count,[10]; [24],4490 and 6730 and 8460
same,cell count,[10]; [25],5620 and 7240 and 8940
same,z-score,[11]; [26],-0.541 (inactive) and 0.954 (inactive)
same,z-score,[11]; [27],1.41 and -0.174
same,remaining NAD,[17],10 nM (inactive)
NC(N)=NC(N)=NCCc1ccccc1,survival,[18],15 (inactive)
same,parasite load remaining,[19],-0.135% (inactive) and 69.8% (inactive) and 0.98% (inactive)
same,viability,[19],41.9% and 91.2% and 89.5%
same,nuclear beta-catenin stimulation,[1]; at 10 µM,0% (inactive)
same,nuclear beta-catenin stimulation,"[1]; stimulation, at 2 µM",1.1%
same,insulin secretion stimulation,[2],-0.2% (inactive)
same,viability decrease,[3],27.4% (inactive)
same,tube area decrease,[4],27.6% (inactive)
same,GLP1 secretion stimulation,[5],-0.4% (inactive)
same,inhibition of viability,[6],9.6% (inactive)
same,viability decrease (inhibition),[7],70.3% (active)
same,viability decrease (inhibition),[8],9.45% (inactive)
same,red/green cell ratio (normalised),[9],0.86 (inactive)
same,normalised cell number,[9]; [20],1.06
same,normalised cell number,[9]; [21],0.91
same,z-score,[11]; [26],-0.896 (inactive) and -0.373 (inactive) and -0.362 (inactive)
same,z-score,[11]; [27],-0.647 and 0.306 and -0.384
same,remaining NAD,[17],10 nM (inactive)
